Pf Dd2 inh = blocks in vitro growth of P. falciparum Dd2; 4.3% of 120,000 active; Potency, µM (top dose mostly 28.9 µM), for inactives: at the highest dose activity, negative = inhibition, usual class: inhibitors; P. falciparum Dd2 growth, SYBR Green, 72 h; active means well fitted inhibition curve with a large enough effect;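 further: plate controls were DMSO vehicle for no effect and reference drug for full effect; nearly all actives have a fitted effect of over 65% in size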
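Readout: SYBR Green fluorescence, 485 nm excitation, 535 nm emission, after ~16 h lysis at 37C. Before that, Dd2-infected red cells (2.5% hematocrit) grew 72 h with compound, 29 uM top final concentration.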
Active calls of the source: *; [ ] = another dose, or the depositor's remark. The full list was thinned out, with hits kept by preference. Potency means the concentration at half of the fitted maximal effect.

What do the screens show for `COCCn1cnnc1C(C)Nc1nc(-c2cccnc2)nc2c1CNC2` (stereo not drawn)?
Pf Dd2 inh: -25%

What do the screens show for `COc1ccc(Cl)cc1NC(=O)c1oc2ccc(S(=O)(=O)N3CCCCC3)cc2c1C`?
Pf Dd2 inh: 41%

How did COc1ccc(-c2cc(C(F)(F)F)nc(SCCC(=O)Nc3c(C)cccc3C)n2)cc1 do in these assays?
Pf Dd2 inh: -23%

How did COc1cc2cc(CN3CCC(N(C)C)C3)c(-c3cccc(Cl)c3)nc2cc1OC (stereo not drawn) do in these assays?
Pf Dd2 inh: 7.9µM*

Results for O=C(CC(F)(F)F)NCCc1noc(C2CC2)n1 ?
Pf Dd2 inh: 61%

Results for O=C1CCN(C(=O)C2CCCC2)CCCC(c2nc(-c3ccccc3)no2)CCN1 (stereo not drawn) ?
Pf Dd2 inh: inactive

Results for COc1ccc(CC(=O)N2[C@@H]3CC[C@H]2CC(NC(=O)c2cnc(C)cn2)C3)cc1OC (stereo partly drawn) ?
Pf Dd2 inh: 14%

Results for COc1ccc(-c2nc(C)nc3c2CCN(CCC(C)C)CC3)cc1 ?
Pf Dd2 inh: -15%

What do the screens show for `NC(=O)c1cccnc1N1CCOC(CC(c2ccccc2)c2ccccc2)C1` (stereo not drawn)?
Pf Dd2 inh: 7.9µM*

What do the screens show for `Cc1ccc(CN2C(=O)NC3(CCCN(C(=O)c4cc(F)ccc4F)C3)C2=O)cc1` (stereo not drawn)?
Pf Dd2 inh: -20%

How did CCN1CC(c2ccccc2)CC2(CCN(C(=O)COC)CC2)C1 (stereo not drawn) do in these assays?
Pf Dd2 inh: -8%

How did COc1ccc(-c2ccnc(N[C@H]3CO[C@H]4[C@@H]3OC[C@H]4OC(=O)Nc3ccc(C(C)=O)cc3)n2)cc1 do in these assays?
Pf Dd2 inh: 5.6µM*

What do the screens show for `COC(=O)[C@@H]1Cc2c([nH]c3ccccc23)[C@H]2C[C@@H](NCCNC(C)=O)C[C@@H](c3ccccc3)N21`?
Pf Dd2 inh: -14%

How did Cc1cccc(NC(=O)N2CCC(CC(=O)NCc3ccccc3)C2)c1C (stereo not drawn) do in these assays?
Pf Dd2 inh: -13%

How did CCOC(=O)c1[nH]c2c(c1Cc1ccccc1)C(=O)CC(c1ccc(Cl)cc1)C2 (stereo not drawn) do in these assays?
Pf Dd2 inh: 10µM*

What do the screens show for `Cn1c(=O)n([C@H]2CCCN(C(=O)Nc3ccc4c(c3)OCCO4)C2)c2ncccc21`?
Pf Dd2 inh: inactive

Results for CC(c1n[nH]c(=O)n1CCC(=O)O)n1cccn1 (stereo not drawn) ?
Pf Dd2 inh: 18%

What do the screens show for `C[C@@H](NC(=O)C1CCCC1)c1onc(-c2ccc(F)cc2)c1C(=O)O`?
Pf Dd2 inh: 1%[44.1 µM]

How did COc1cccc(CC(=O)Nc2ccc3c(c2)CN(Cc2ccccc2F)C(=O)C(C)O3)c1 (stereo not drawn) do in these assays?
Pf Dd2 inh: inactive

Results for COC(=O)COc1ccc(-c2nnc(Nc3ccc(O)cc3)c3ccccc23)cc1 ?
Pf Dd2 inh: inactive

What do the screens show for `COc1ccc(-c2noc(N3CCC(C(=O)Nc4cccc(C)c4C)CC3)n2)cc1`?
Pf Dd2 inh: -2%

What do the screens show for `CCc1ccc(-c2nc(C3CC(=O)N(c4ccc(OC)cc4)C3)no2)cc1` (stereo not drawn)?
Pf Dd2 inh: 32%

How did Cc1nc(-c2c3n(c(=O)n(CC(=O)Nc4ccc(F)cc4F)c2=O)CCCC3)no1 do in these assays?
Pf Dd2 inh: -24%

What do the screens show for `COc1ccc(NC(=O)C2=NO[C@@H]3CN(Cc4ccc(F)cc4)C[C@H]23)cc1`?
Pf Dd2 inh: inactive

How did CN(C)[C@@H]1CN(C(=O)C2CC2)CC[C@]1(O)c1ccccc1 do in these assays?
Pf Dd2 inh: inactive[5.79 µM]

What do the screens show for `O=S(=O)(c1ccccc1)N1Cc2ccccc2CC2(CCN(Cc3cccnc3)C2)C1` (stereo not drawn)?
Pf Dd2 inh: 6.3µM*

What do the screens show for `Cc1cc2oc(=O)c(CC(=O)O)c(C)c2c2occ(-c3ccccc3)c12`?
Pf Dd2 inh: -14%

What do the screens show for `CC[C@H]1CN(Cc2ccc(OC)cc2O)CC[C@H]1CC(=O)N1CCOCC1`?
Pf Dd2 inh: 7.9µM*

Results for COc1ccc(C)cc1NC(=O)N(Cc1ccc2c(c1)OCO2)C1CCN(Cc2ccccc2)CC1 ?
Pf Dd2 inh: 8.9µM*

How did COc1ccc(N2CC(NC(=O)COc3cccc(C)c3)CC2=O)cc1OC (stereo not drawn) do in these assays?
Pf Dd2 inh: 6%

How did CN(C)CCNC(=O)c1ccc(-n2c(-c3ccccc3)cc3c2CCCCC3)cc1 do in these assays?
Pf Dd2 inh: 0.35µM*

What do the screens show for `COc1cccc(CNC(=O)[C@@H]2C[C@@H](O)CN2C2CCN(C(=O)c3cccc(F)c3)CC2)c1`?
Pf Dd2 inh: -23%

How did CC(C)c1nc2c(c(-c3ccc(O)cc3)n1)CN([S+](=O)([O-])c1cccs1)CC2 do in these assays?
Pf Dd2 inh: inactive

Results for Cc1ccc(S(=O)(=O)N2C3CCCC2CC(=O)C3)cc1 ?
Pf Dd2 inh: 19%[44.1 µM]

How did COCCCNC(=O)CSc1nc2cc(OC)c(OC)cc2c2nc(-c3ccccc3)nn12 do in these assays?
Pf Dd2 inh: -22%

What do the screens show for `CN(Cc1ccc(-c2ccccc2)cc1)Cc1ccnn1C`?
Pf Dd2 inh: -17%[44.1 µM]

What do the screens show for `CC(C)c1noc(-c2cccn3c(CNC(=O)c4cccc5[nH]ccc45)nnc23)n1`?
Pf Dd2 inh: -18%

Results for O=C(c1ccc(Oc2ccccc2)cc1)N1CCNc2cnc(Nc3cccnc3)nc2C1 ?
Pf Dd2 inh: 13µM*

What do the screens show for `CC(C)CN1C(=O)c2ccccc2C(C(=O)N2CCSCC2)C12CCCC2` (stereo not drawn)?
Pf Dd2 inh: -15%

What do the screens show for `Cn1c(=O)c2c(nc(SCC(=O)Nc3ccc(OC(F)(F)F)cc3)n2Cc2cccc(C(F)(F)F)c2)n(C)c1=O`?
Pf Dd2 inh: 11µM*

How did COc1ccc(CN2C(=O)O[C@@H]3CN(C(=O)NC4CCCCC4)C[C@@H]32)cc1OC do in these assays?
Pf Dd2 inh: 6%

Results for Cc1ccc(-c2ccc3nnc(CNC(=O)c4ccco4)n3n2)cc1C ?
Pf Dd2 inh: 8%

Results for COc1cccc(Cn2c(=O)n(CC3CCC(C(=O)NC(C)C)CC3)c(=O)c3sccc32)c1 (stereo not drawn) ?
Pf Dd2 inh: -8%

Results for Cn1c(SCC(=O)Nc2ccc(F)cc2)nc2c([nH]c3ccccc32)c1=O ?
Pf Dd2 inh: 17%

Results for Cc1ccc(C(=O)Nc2nc3n(n2)C(c2ccccc2)C=C(c2ccccc2)N3)cc1 (stereo not drawn) ?
Pf Dd2 inh: 11µM*

What do the screens show for `CC1=C[C@@H](CN2CCC(O)CC2)[C@H](C(C)C)C[C@H]1Cc1nnc(C(C)(C)C)o1`?
Pf Dd2 inh: 10µM*

How did Cc1ccc(CN2CCC(C3CCN(S(C)(=O)=O)CC3)C2)o1 (stereo not drawn) do in these assays?
Pf Dd2 inh: inactive

How did CCOC(=O)c1sc(N2C(=O)c3oc4cc(C)c(C)cc4c(=O)c3C2c2cccc(O)c2)nc1C (stereo not drawn) do in these assays?
Pf Dd2 inh: -4%

Results for Cc1cc(C)n(CCC(=O)NCCc2noc(-c3ccccc3)n2)n1 ?
Pf Dd2 inh: -5%

Results for Cn1cccc1CN1CCCC(COc2ccccc2C(=O)N2CCCCC2)C1 (stereo not drawn) ?
Pf Dd2 inh: inactive

Results for CCS(=O)(=O)N(C1CC1)C1CCOC2(CCN(C(=O)Cc3ccccc3)CC2)C1 (stereo not drawn) ?
Pf Dd2 inh: 29%

How did CCN1c2cc(C(=O)NCc3cccc(OC)c3OC)ccc2C(=O)N2CCCCCC21 (stereo not drawn) do in these assays?
Pf Dd2 inh: -28%

Results for CC(C)N1C(=O)C2(CCCC2)C1C(=O)N1CCC(N2CCCCC2)CC1 (stereo not drawn) ?
Pf Dd2 inh: -24%

What do the screens show for `Cc1ccc(C(=O)N2C(C(=O)NCC(C)C)COC23CCN(C(=O)c2cccc(Cl)c2)CC3)cc1` (stereo not drawn)?
Pf Dd2 inh: 10µM*

What do the screens show for `Cc1cc(Cl)ccc1S(=O)(=O)N1CCN(C2CCN(CCC(C)C)C2=O)CC1` (stereo not drawn)?
Pf Dd2 inh: -28%

Results for CC1CCN(C(=O)C[C@@H]2O[C@H](CNC(=O)C3CC3)[C@@H](O)[C@H]2O)CC1 ?
Pf Dd2 inh: 2%[44.1 µM]

What do the screens show for `Fc1cccc(CN2CCC(Oc3ccc(-c4noc(C5CC5)n4)cc3)C2)c1` (stereo not drawn)?
Pf Dd2 inh: 46%[5.79 µM]

What do the screens show for `CCCn1cnnc1-c1nc2c([nH]1)CC(c1ccccc1OC)CNC2=O` (stereo not drawn)?
Pf Dd2 inh: -10%

High-throughput results deposited in PubChem by National Center for Advancing Translational Sciences (NCATS).
